Results taken from PubChem BioAssay AID1259418 (Broad Institute, 2018).
Hit rate of the full screen: of about 3,400 compounds, about 840 (25%) were called active. Inconclusive results (about 11%) are left out. Only a sample is shown. Measured potencies and affinities stand elsewhere. Values without a mark were called inactive.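 Rule for the calls: active = fitted half-maximal concentration of signal decrease at or below twice the sample's top tested concentration; inconclusive = flat curve between -70 and -30 percent, or poor fit; inactive = flat within 30 percent, signal rise, or potency above limit.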

Experiment: T. gondii growth inhibition with IFN-gamma, dose response, cell-based, ME49Luc, HeLa, luciferase, 72 h (AID 1259418)
Conditions: T. gondii ME49Luc in IFN-y HeLa, hits give low values, -100% = high-dose IFN-γ control wells; at 19.5 µM unless noted

Structure (SMILES)	max activity
CC(C)CCNc1nc(-c2ccc(Cl)cc2)nc2ccccc12	-13.6% [at 0.35 µM]
COc1ccc(-c2nc(NCCN3CCC(C)CC3)c3ccccc3n2)cc1	14.8%
CCCCNc1nc(-c2ccc(Cl)cc2)nc2ccccc12	12.4% [at 0.68 µM]
COc1ccc(-c2nc(NCC3CCN(Cc4ccccc4Cl)CC3)c3ccccc3n2)cc1	-15.1% [at 10 µM]
COc1ccc2[nH]cc(CCNC(=O)c3cc(-c4ccccn4)nc4ccccc34)c2c1	-12.8% [at 5 µM]
Cc1ccc(-c2coc(-c3ccc(NS(=O)(=O)c4ccc(Cl)cc4)cc3)n2)cc1C	40.5% [at 2.6 µM]
Cc1ccc(NC(=O)COc2nc(C)nc3ccccc23)c(Cl)c1	15.5% [at 0.68 µM]
COc1cc(OC)cc(-c2noc(-c3nnn(Cc4nc(-c5cccc(C)c5)oc4C)c3C)n2)c1	-7.99% [at 0.16 µM]
Cc1ccc(NC(=O)Nc2ccc(-c3nc(-c4ccc(C)cc4)co3)cc2)cc1	24% [at 5 µM]
CCc1cccc(-n2nnc(C(=O)N3CCC(N4CCCCC4)CC3)c2-c2cccnc2)c1	25.9% [at 0.68 µM]
COCC(=O)N1CCC2(CC1)CC1(CCN(CC(C)C)CC1)C(=O)N2C	34.4%
O=C1CC(c2ccncc2)C2(CCN(Cc3nccs3)CC2)N1 (centres undefined)	22.8%
CCS(=O)(=O)N1CC[C@H]2[C@@H]1CCN2Cc1cnn(C)c1	27.1%
COc1ccc(-c2nc(Nc3cc(Cl)c(OC)cc3OC)c3ccccc3n2)cc1	18.3%
COc1ccc(-c2nc(Nc3ccc(OC)c(Cl)c3)c3ccccc3n2)cc1	16.4% [at 2.6 µM]
Cc1ccc(S(=O)(=O)N2CCC3(CC2)OC(C(=O)N(C)C)Cn2ccnc23)cc1 (centres undefined)	40.3%
O=C(Nc1ccccc1F)N1C[C@@H]2N[C@H](C1)C2c1ccc(/C=C/c2ccccc2)cc1 (some centres undefined)	85.7% [at 1.2 µM]
N#Cc1cccc(-c2ccc(C3[C@@H]4CN(C(=O)c5ccc6c(c5)OCO6)C[C@H]3N4)cc2)c1 (some centres undefined)	17.9%
O=C(CN1CCOCC1)N1C[C@@H]2N[C@H](C1)C2c1ccc(/C=C/c2ccccc2)cc1 (some centres undefined)	41.5% [at 10 µM]
O=C(C1CC1)N1C[C@@H]2N[C@H](C1)C2c1ccc(/C=C/c2ccccc2)cc1 (some centres undefined)	92.7% [at 0.08 µM]
O=C(Nc1ccc2c(c1)OCO2)N1C[C@@H]2N[C@H](C1)C2c1ccc(C=Cc2ccccc2)cc1 (some centres undefined)	116% [at 1.2 µM]
N#Cc1ccc(-c2ccc([C@@H]3[C@H]4CNC[C@@H]3N4Cc3ccc4c(c3)OCO4)cc2)cc1	28.6% [at 10 µM]
COc1ccccc1NC(=O)N1C[C@@H]2N[C@H](C1)C2c1ccc(/C=C/c2ccccc2)cc1 (some centres undefined)	-98%
Cc1cccc(N2CCN(C(=O)c3ccc(-c4csc(C5CC5)n4)cc3)CC2C)c1 (centres undefined)	40.1%
CCN1C(=O)CCc2cc(NC(=O)c3ccc(Br)o3)ccc21	15.9% [at 10 µM]

Structure (SMILES)	max activity
Cc1ccc(-c2coc(-c3ccc(NC(=O)Nc4ccccc4Br)cc3)n2)cc1	-10.7% [at 10 µM]
CCc1ccccc1NC(=O)CN1CCC2(CC1)N=C(c1cccc(Cl)c1)C(=O)N2	9.92%
Cn1c(=O)c(C(=O)NCc2ccccc2Cl)cc2cccnc21	196%
CCOc1ccc(-c2nc(CN(c3ccccc3OCC)S(=O)(=O)c3cccs3)c(C)o2)cc1	6.64%
Cc1ccccc1N(Cc1nc(-c2cccc(Cl)c2)oc1C)S(=O)(=O)c1cccs1	-9.43% [at 5 µM]
Cc1ccccc1N(Cc1nc(-c2ccc(OC(C)C)cc2)oc1C)S(=O)(=O)c1cccs1	4.55%
CCOc1ccc(-c2nc(CN(c3ccccc3C)S(=O)(=O)c3cccs3)c(C)o2)cc1OC	-13.1% [at 0.16 µM]
CCOC(=O)CSC1=Nc2ccccc2C2=NC(CC(=O)NCc3ccco3)C(=O)N12 (centres undefined)	21.4% [at 1.35 µM]
COc1ccc(C(=O)Nc2ccc(-c3nc(-c4cc(C)ccc4C)co3)cc2)cc1	9.17%
COc1ccccc1C(=O)N1CCC2(CC1)Nc1ccc(C)c(C)c1-n1cccc12	-7.27% [at 1.35 µM]
CN1CCC(N2CCN(c3ncccc3-c3nnc(-c4ccc(Cl)cc4)o3)CC2)CC1	4.69%
Cc1ccc(NC(=O)Nc2ccc(-c3nc(-c4ccccc4)co3)cc2)cc1Cl	9.34%
CCOc1ccc(NC(=O)COc2nc(C)nc3ccccc23)cc1	30.4% [at 10 µM]
Cc1ccc2c(c1C)-n1cccc1C1(CCN(C(=O)COc3ccc(F)cc3)CC1)N2	-9.55% [at 0.16 µM]
Cc1ccc(-c2coc(-c3ccc(NC(=O)CC4CCCCC4)cc3)n2)cc1	-15.2%
COc1ccccc1N(Cc1nc(-c2ccc(OC(C)C)cc2)oc1C)S(=O)(=O)c1cccs1	-8.76% [at 0.35 µM]
CCOc1ccccc1N(Cc1nc(-c2cccc(Cl)c2)oc1C)S(=O)(=O)c1cccs1	6.9%
COc1ccccc1N(Cc1nc(-c2ccccc2)oc1C)S(=O)(=O)c1cccs1	-5.51% [at 0.68 µM]
CCOc1ccccc1N(Cc1nc(-c2cccc(C)c2)oc1C)S(=O)(=O)c1cccs1	10.6%
O=C(O)CN1C[C@H]2c3ccccc3C(OCC3CC3)[C@@H]2C1 (some centres undefined)	42.3%
CCc1ccc2c(c1)cc(S(=O)(=O)c1ccccc1)c(=O)n2CC(=O)NC1CCCC1	14.3% [at 0.16 µM]
COc1ccc(-c2nc(Nc3ccc(C)c(F)c3)c3ccccc3n2)cc1	17.7% [at 2.6 µM]
O=C(Cn1cccc1-c1nc(-c2ccccc2)cs1)N1CCC2(CC1)OCCO2	-15.4% [at 2.6 µM]
COc1ccccc1N(Cc1nc(-c2ccccc2)oc1C)S(=O)(=O)c1ccccc1C	9.45% [at 5 µM]
Cc1csc([C@H]2C[C@H]3CCN(C(=O)c4cnccn4)C[C@@H]3O2)n1	48.1%

Structure (SMILES)	max activity
COc1ccc(-c2nc(C)c(-c3ccc(SCc4ccc(C(F)(F)F)cc4)nn3)s2)cc1	8.72% [at 2.6 µM]
CCCCC(=O)N1CCC2(CC1)Nc1cc(OC)ccc1-n1cccc12	14.1% [at 2.6 µM]
Cc1ccc(-c2nc(CN3CCN(C(=O)Nc4ccccc4Cl)CC3)c(C)o2)cc1	16.4% [at 2.6 µM]
O=C(CC1N=C2c3ccccc3N=C(SCc3ccc(Cl)cc3)N2C1=O)NCc1ccc(F)cc1 (centres undefined)	15%
O=C(CC1N=C2c3ccccc3N=C(SCc3ccccc3Cl)N2C1=O)NCc1ccccc1 (centres undefined)	12.8% [at 2.6 µM]
CCOC(=O)CSC1=Nc2ccccc2C2=NC(CC(=O)NCCc3ccccc3)C(=O)N12 (centres undefined)	64.6%
O=C(CC1N=C2c3ccccc3N=C(SCc3cccc(Cl)c3)N2C1=O)NCc1ccc2c(c1)OCO2 (centres undefined)	19.4% [at 10 µM]
O=C(CC1N=C2c3ccccc3N=C(SCc3ccccc3Cl)N2C1=O)NCc1ccc(F)cc1 (centres undefined)	-7.22% [at 0.16 µM]
O=C(CC1N=C2c3ccccc3N=C(SCc3cccc(Cl)c3)N2C1=O)NCc1ccc(F)cc1 (centres undefined)	30.2%
COc1ccccc1-c1nc(Cn2nnc(-c3nc(-c4ccc(Cl)cc4)no3)c2C)c(C)o1	9.29%
COc1ccc(C(=O)Nc2ccc(-c3nc(-c4ccc(C)cc4)co3)cc2)cc1OC	61.6% [at 10 µM]
COC(=O)c1ccc(NC(=O)Nc2ccc(-c3nc(-c4ccc(C)cc4C)co3)cc2)cc1	12.9% [at 0.68 µM]
CN(C)c1cccc(C(=O)N2CSC[C@@H]2C(=O)NCCc2csc(-c3ccccc3)n2)c1	9.09% [at 0.16 µM]
CCOC(=O)c1ccc(NC(=O)CN2CCC3(CC2)N=C(c2ccccc2)C(=O)N3)cc1	23.6%
COc1ccc(-c2nc(CN(c3ccc(OC)cc3)S(=O)(=O)c3ccccc3C)c(C)o2)cc1	2.45%
Cc1oc(-c2ccccc2)nc1Cn1nnc(-c2nc(-c3ccc(OC(C)C)cc3)no2)c1C	-7.48% [at 5 µM]
CCc1nc(OCC(=O)Nc2ccccc2Br)c2ccccc2n1	18.5% [at 0.68 µM]
O=C(NCCc1csc(-c2ccccc2)n1)[C@H]1CSCN1S(=O)(=O)c1ccccc1F	11.9% [at 0.16 µM]
O=C(Nc1ccccc1)[C@@H]1[C@@H](CO)[C@@H]2Cn3c(ccc(C4=CCCCC4)c3=O)[C@@H]2N1Cc1cocn1	31.9%
Cc1cccc(-c2noc(-c3nnn(Cc4nc(-c5cccc(C)c5)oc4C)c3C)n2)c1	17.9%
Cc1ccc(-c2coc(-c3ccc(NC(=O)NCCc4ccccc4)cc3)n2)c(C)c1	27.7% [at 0.35 µM]
Cc1ccc(NC(=O)CN2CCC3(CC2)N=C(c2cccc(F)c2)C(=O)N3)cc1C	-21.1%
CCOc1ccc(NC(=O)N2CCN(Cc3nc(-c4ccccc4C)oc3C)CC2)cc1	-9.52%
Cc1nc(OCC(=O)Nc2ccc(C(C)C)cc2)c2ccccc2n1	15.7% [at 1.35 µM]
